# This is a sample that favours compounds with a hit; in the whole collection about 2.2% have one here.
# KLF5 inhibitor = inhibitors of KLF5 expression; 290,000 tested, 0.23% active; DLD-1 KLF5 promoter-luciferase reporter, luminescence; inhibition, % at 5 µM;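 active = inhibition above a per-plate limit of that plate's mean compound inhibition plus 3 SD, cut at about 60% in these data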;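 note: higher means less KLF5 promoter-driven luciferase light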
# aSyn UTR inh = 5' untranslated region of α-synuclein, MLPCN primary screen; 300,000 tested, 0.82% active; alpha-synuclein 5'UTR reporter, inhibitor activity; AID 1813; inhibition, % (tested at 7.5 µM); in the data active = inhibition above about 60%;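 note: H4 neuroglioblastoma cells stably carrying SNCA 5'UTR luciferase fusion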
# Ba/F3 V617F tox = reduce viability of Ba/F3 cells dependent on JAK2V617F; Ba/F3 EpoR-JAK2V617F viability, ATP luminescence; inhibition, % at 5.6 µM; 220,000 tested, 1.1% active;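 active = inhibition above the campaign mean plus 3 SD over all tested compounds, cut at about 24% in these data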;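 note: cytokine-independent growth of Ba/F3 cells driven by EpoR plus mutant JAK2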
# IEC-6 tox = kills IEC-6 intestinal cells in KLF5 counter-screen. IEC-6 cytotoxicity, luminescence viability. inhibition, % at 5 µM. 290,000 tested, 0.78% active. AID 1825; in the data active = inhibition above about 22%
# BaF3 parental = counter-screen for JAK2V617F inhibitors: parental Ba/F3 viability inhibitors | inhibition, % at 5.6 µM | 220,000 tested, 1.1% active | CellTiter-Glo ATP luminescence | AID 1486;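 active = inhibition above a per-campaign cutoff, the mean inhibition of all tested compounds plus 3 SD, cut at about 27% in these data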
# APP 5UTR inh = APP translation inhibition | SH-SY5Y APP 5'UTR-luciferase reporter, luminescence | inhibition, % at 2 µM | 190,000 tested, 0.82% active;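 active = inhibition above a set limit, derived from the sample mean plus 3 SD, cut at about 45% in these data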
# Hits are given with their value; . = inactive; / = not tested or not shown.
SMILES,KLF5 inhibitor,aSyn UTR inh,Ba/F3 V617F tox,IEC-6 tox,BaF3 parental,APP 5UTR inh
CCCCCCCCCCn1c2c(c(=N)c3c1CCC3)CCC2,.,71,99,56,96,.
Cc1cc(C(=O)COC(=O)c2cccnc2Cl)c(C)n1-c1c(C)n(C)n(-c2ccccc2)c1=O,.,.,.,.,.,.
O=C(Nc1cccc(F)c1)/C(=C\c1ccco1)NC(=O)c1ccco1,.,.,/,.,/,/
O=C(Nc1cccc(C(F)(F)F)c1)c1ccc2nc(-c3ccco3)c(-c3ccco3)nc2c1,.,.,.,.,49.1,.
O=c1oc2ccc(Cl)cc2nc1/C=C(\O)c1cccs1,.,.,36,.,38,/
COc1ccc(OCc2cc(C(=O)N(C)Cc3cc(C4CC4)n[nH]3)no2)c(Cl)c1,.,.,/,.,/,/
CCOC(=O)c1c(S(=O)(=O)N(C)Cc2ccccc2)c(C)n(C)c1C,.,.,/,.,/,/
CN1/C(=C\C(=O)Nc2cccnc2)c2ccccc2CC1(C)C,.,.,.,.,36,.
COCCCNc1nc(N)c([N+](=O)[O-])c(NC2CCCCC2)n1,.,90,/,.,/,/
O=C(Nc1nc2ccccc2[nH]1)c1cccc(F)c1,.,.,/,.,/,/
COc1ccc(-c2c[n+]3c(n2-c2ccccc2)CCCCC3)cc1,.,.,76,.,64,.
CS(=O)(=O)NNC(=O)c1sccc1OCc1ncc(C(F)(F)F)cc1Cl,.,.,.,.,.,/
COc1cccc(C(=O)N/N=C(/c2ccccc2)c2ccccn2)c1,.,73,101,.,97,.
CC(C)COc1ccc(C(=O)Nc2sc3c(c2C(=O)O)CC(C)(C)OC3)cc1,.,62.6,.,.,.,.
Clc1ccc(-c2c[n+](Cc3cccc(Cl)c3)c3n2CCC3)cc1,.,.,77.1,.,64.5,.
Cc1ccc(OCCN2CCN(c3ncnc4sc(C)c(C)c34)CC2)cc1,.,.,.,.,28,/
Cc1nn(-c2ccccc2)c(Cl)c1C(=O)NCC(C)C,.,.,.,.,.,77
Nc1ncnc2c1ncn2[C@@H]1O[C@H](CO)C[C@@H]1O,.,.,.,66,.,/
CCOc1ccc(OCC(=O)Nc2nccs2)cc1,.,69.2,.,.,.,.
CCOc1cccc(/C=C/c2cc(C(=O)O)c3ccccc3n2)c1OC,.,.,.,.,.,/
O=C(O)c1ccc2nc(-c3ccco3)c(-c3ccco3)nc2c1,.,.,.,.,.,.
COc1ccc(CCNS(=O)(=O)c2cc3c4c(c2)CCN4C(=O)CC3)cc1,/,.,/,/,/,/
Cc1ccc(Nc2nc(-c3cccnc3)nc3ccccc23)cc1,.,.,49,.,30,/
Cc1ccc(N(C)S(=O)(=O)c2cc(-c3cnc(C4CC4)o3)ccc2C)cc1,.,.,/,.,/,/
COC(=O)c1cccc(NC(=O)NC(=O)c2ccccc2Cl)c1,.,94.8,.,.,.,/
SMILES,KLF5 inhibitor,aSyn UTR inh,Ba/F3 V617F tox,IEC-6 tox,BaF3 parental,APP 5UTR inh
Cc1ccc(NC(=O)COC(=O)c2ccc([N+](=O)[O-])s2)c(C)c1,.,.,.,.,.,58
CCc1cc(=O)oc2cc(C)cc(OCC(=O)NCC(O)c3ccccc3)c12 (configuration not stated),.,.,/,.,/,/
O=C(Nc1ccc(Cl)cc1)Nc1ccccc1NS(=O)(=O)c1cccs1,.,.,.,.,62,.
O=C(Sc1cccc2cccnc12)c1ccc(F)cc1,.,/,43,87,41,71
C=CCN=C1NN=C(c2cc(C)n(CCOC)c2C)CS1,.,86,.,.,.,.
COc1cccc(N2CC(=O)N(c3cccc(OC)c3)CC2=O)c1,.,.,.,.,.,.
Cc1ccc(N(CC(=O)N2CCCC2)S(C)(=O)=O)c(C)c1,.,.,/,.,/,/
CCCc1cc(-c2nc(N)ncc2-c2csc(C)n2)c(O)cc1OC,.,.,.,.,.,.
C#CC[N+](CC)(CC)CC#Cc1cccc(Cl)c1,.,.,73,.,66,.
O=C(N/N=C/c1ccc(O)cc1O)c1ccncc1,.,.,/,.,/,/
Cc1c(C(=O)N/N=C/c2cccs2)nnn1-c1nonc1N,.,.,/,.,/,/
O=C(CSc1nnc2ncccn12)Nc1cccc2ccccc12,.,.,/,.,/,/
Cc1ccc(C(=O)Nc2cccc(C(=O)O)c2)cc1,.,86.9,.,.,.,.
CC(C)(C)NC(=O)C(c1ccc(F)cc1)N(CC1CCCO1)C(=O)CCC(=O)Nc1ccccn1 (configuration not stated),.,.,/,.,/,/
COC(=O)c1c(NC(=O)c2ccc(OC(C)C)cc2)sc2c1CC(C)(C)NC2(C)C,.,103,.,.,.,.
CC1=C(CC(=O)O)c2cc(F)ccc2/C1=C/c1ccc(S(C)=O)cc1 (configuration not stated),.,.,/,.,/,/
COc1c(N2C[C@@H]3CCCN[C@@H]3C2)c(F)cc2c(=O)c(C(=O)O)cn(C3CC3)c12,/,.,/,/,/,/
COc1cccc(C(=O)NNC2OC(CO)C(O)C2O)c1 (configuration not stated),.,.,.,.,.,.
CC(C)(C)OC(=O)N1CCC2(CC1)Oc1ccc(F)cc1C(=O)C21CC(c2ccccc2)=NO1 (configuration not stated),/,.,/,/,/,/
CC(=O)N1CCN(c2ccc(NC(=O)c3ccco3)cc2Cl)CC1,.,.,/,.,/,/
Cc1cc(C)c2[nH]c(=O)c(CN(CC3CCCO3)C(=S)Nc3ccccc3)cc2c1 (configuration not stated),.,.,.,.,.,/
Cc1nsc2c1ccc1ccccc12,.,.,.,.,.,.
Cc1ccc[n+](CC(=O)/C=C2\N(C)c3ccccc3C2(C)C)c1,.,.,51.1,.,53.8,.
O=C(NC(CSCc1ccccc1)C(=O)N/N=C/c1ccc(O)cc1O)c1ccc([N+](=O)[O-])cc1 (configuration not stated),.,84,.,.,.,50
CC(C)c1ccc(CN2CCN(C(=O)CCl)CC2)cc1,.,/,46,.,.,.
SMILES,KLF5 inhibitor,aSyn UTR inh,Ba/F3 V617F tox,IEC-6 tox,BaF3 parental,APP 5UTR inh
CCOC(=O)Cn1c2c(c(=N)c3ccccc31)CCC2,.,.,.,.,.,.
CCCCOc1ccc(/C=C/C(=O)Nc2ccc([N+](=O)[O-])cc2C)cc1,.,.,.,.,.,.
Nc1nc2c(ncn2[C@H]2C[C@H](O)[C@@H](CO)O2)c(=O)[nH]1,/,.,/,/,/,/
CCCCN(CC)S(=O)(=O)c1ccc(C(=O)Nc2nnc(COC)o2)cc1,.,.,.,.,.,.
Cc1ccccc1CN1CCC(n2nccc2NC(=O)CCOc2ccccc2)CC1,.,.,/,.,/,/
Cc1sc(NC(=O)c2ccc(=O)n(C)n2)nc1-c1ccccc1,.,.,43.9,.,44.7,.
CCN1CCN(/C=N/c2nc3c(s2)CCCC3)CC1,.,66,.,.,.,.
CCCCCCCCn1cnc2c(N)c(C)c(C)cc21,.,.,75.8,.,59.6,.
Cc1ccc2c(N)c(C)ccc2c1,.,.,.,.,.,.
Cc1ccc(-c2cc3c(nn2)-c2ccccc2C3=O)cc1,.,86.5,.,.,.,/
COc1ccccc1-n1c(-c2ccccc2)c[n+]2c1CCc1ccccc1-2,.,.,101,24,79,.
Cc1ccccc1N=C/C=C1\N(C)c2ccccc2C1(C)C,.,.,.,.,47.7,.
O=C(N/N=C\c1c(O)ccc2ccccc12)c1ccc(Cn2cccn2)o1,.,91.7,.,.,.,62.6
